# Experimental data reported in PubChem BioAssay AID493012 (Sanford-Burnham Center for Chemical Genomics, 2011).
# In all, about 330,000 compounds went through this assay and about 930 (0.28%) were called active. Only a selection was taken, and actives are over-represented in it overall. A number with no mark means an inactive call.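 Rule for the calls: active = inhibition of at least 40% at 20 µM, with no more than 30% in the related APOBEC3A deaminase screen; inactive = the rest.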
# Molecular target: DNA dC->dU-editing enzyme APOBEC-3G (Homo sapiens) (UniProt Q9HC16)
# Sequence (Q9HC16 whole entry, looked up): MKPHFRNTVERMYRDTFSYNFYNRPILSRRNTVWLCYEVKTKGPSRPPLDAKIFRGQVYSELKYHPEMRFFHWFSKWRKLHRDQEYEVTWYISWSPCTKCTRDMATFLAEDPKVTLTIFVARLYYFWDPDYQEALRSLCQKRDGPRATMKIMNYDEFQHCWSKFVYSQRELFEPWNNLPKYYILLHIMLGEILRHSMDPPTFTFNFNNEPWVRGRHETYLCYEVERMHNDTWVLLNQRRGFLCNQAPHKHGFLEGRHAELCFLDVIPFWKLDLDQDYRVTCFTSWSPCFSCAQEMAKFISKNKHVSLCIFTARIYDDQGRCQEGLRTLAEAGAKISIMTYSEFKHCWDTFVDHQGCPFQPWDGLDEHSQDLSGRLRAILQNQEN
# Assay: APOBEC3G DNA deaminase inhibitors, primary screen, biochemical, fluorescence, single-stranded DNA substrate, uHTS (AID 493012);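 note: plate controls were DMSO wells with A3G for no effect and wells lacking A3G enzyme for full effect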
# Settings: recombinant A3G, ssDNA deamination FAM/TAMRA fluorescence; at 20 µM; active compounds read high
row,Structure (SMILES),inhibition
1,COc1ccc2[nH]c(=S)cc(C)c2c1,45.8% (active)
2,CCCNC(=S)N1CCC(NC(=O)C23CC4CC(CC(C4)C2)C3)CC1,-5.11%
3,COc1ccccc1-n1c(-c2cc(-c3ccco3)[nH]n2)n[nH]c1=S,66.2% (active)
4,Cc1ccc(S(=O)(=O)N(C)CC(=O)NCCc2c[nH]c3ccccc23)cc1,49.6% (active)
5,Cc1ccc(-n2c(N)c(C(=O)N3CCOCC3)sc2=S)c(C)c1,10.5%
6,CCOC(=O)c1cnc(Nc2nc3ccccc3o2)nc1CSC(=S)N1CCCCC1,-3.98%
7,Fc1ccccc1/C=N/n1c(-c2cccnc2)n[nH]c1=S,47.1% (active)
8,O=C(Nc1ccc(-c2ccc3nncn3n2)cc1)C1CCCCC1,-1.63%
9,COc1ccc(C2CC(c3ccccc3)=NN2C(=O)COC(=O)COc2ccccc2)cc1 (configuration not stated),-5.97%
10,O=C(C1CC(=O)N(C2CCCCC2)C1)N1CCN(c2ccccc2)CC1 (configuration not stated),-5.67%
11,S=c1[nH]nc(-c2cc(-c3ccsc3)n[nH]2)n1-c1ccccc1,20.5%
12,CSCCC(NS(=O)(=O)c1ccc(C)cc1)C(=O)NCCc1c[nH]c2ccccc12 (configuration not stated),-1.39%
13,CCCCCCCCn1c2c(c(=N)c3c1CCC3)CCCC2,-6.25%
14,CN(C(=O)c1cccc(NC(=O)Cc2cccc([N+](=O)[O-])c2)c1)C1CCCCC1,-1.19%
15,COc1ccc(C2CC(c3ccc([N+](=O)[O-])cc3)=NN2C(C)=O)cc1 (configuration not stated),1.76%
16,CCCc1nc2scc(-c3ccc(C)cc3)c2c(=O)n1N,-7.79%
17,COc1cc(/C=N/n2c(C)n[nH]c2=S)ccc1OCc1ccccc1,9.64%
18,Brc1ccc(C2CC(c3ccccc3)=Nc3ccccc3N2)cc1 (configuration not stated),-3.13%
19,CC1CCc2sc3nc(N4CCN(CCO)CC4)n4ncnc4c3c2C1 (configuration not stated),-8.25%

row,Structure (SMILES),inhibition
1,CCOC(=O)C1=C(N)N2C(=O)C(C)SC2=C(C(=O)OCC)C1c1cc(OC)c(OC)c(OC)c1 (configuration not stated),-2.88%
2,CCOC(=O)C1CCN(S(=O)(=O)c2cc(F)ccc2OC)CC1,-1.04%
3,COc1ccc(-c2nc(SCC(=O)N3CCCC3)n[nH]2)cc1,-17.7%
4,CNC(=O)c1sc(Nc2ccc(OCc3ccccc3)cc2)nc1C,-1.98%
5,Nc1c(NCCc2ccccc2)c2ccccc2oc1=O,-2.86%
6,CCCn1c(O)c(CN2CCCC(C)C2)c(C)c(C#N)c1=O (configuration not stated),-4.49%
7,N=c1c2c3c(sc2ncn1CCCN1CCOCC1)CCCCC3,2.15%
8,CC(Oc1ccc(F)cc1)C(=O)Nc1ccccc1C(=O)NC1CC1 (configuration not stated),-11.6%
9,N#Cc1c(Cl)nc(-c2cccnc2)nc1-c1ccccc1,-2.3%
10,CC(C)(C)n1nnnc1C(c1ccc2ncccc2c1)N1CCSCC1 (configuration not stated),1.72%
11,S=c1[nH]nc(NCCc2ccccc2)s1,43.1% (active)
12,Fc1ccc(Nc2nnns2)cc1,48.9% (active)
13,CC(C)CCNC(=O)C1CCC(CNc2c(N3CCC(C)CC3)c(=O)c2=O)CC1 (configuration not stated),-1.82%
14,CN(C)c1ccc(C(CNC(=O)c2ccc(F)cc2)c2c[nH]c3ccccc23)cc1 (configuration not stated),-2.56%
15,COc1cccc(OCc2nnc3n2N=C(c2ccccc2)C(CC(=O)O)S3)c1 (configuration not stated),-9.67%
16,Cc1cc(-c2ccccc2)nc(N2CCC(C(=O)NC34CC5CC(CC(C5)C3)C4)CC2)n1,-9.15%
17,COc1ccc(OCc2nnc3n2N=C(c2ccccc2)C(CC(=O)O)S3)cc1 (configuration not stated),65.2% (active)
18,CCCN1C2CCCC1CC(NC(=O)NC13CC4CC(CC(C4)C1)C3)C2 (configuration not stated),-7.31%
